Results published in PubChem BioAssay AID488969 (Vanderbilt High Throughput Screening Facility, 2010).
Whole data set: some 110,000 compounds, median “z-score” near -0.1, cut for the highest 2% near 2. Many of the other results were omitted from the sample, so the highest values are more common in it than they were. The source made the active and inactive calls.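 The calls were made as follows: active = z-score in the third read window above 3 or below -3; inactive = the rest.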

molecular target: Metabotropic glutamate receptor 8 (Rattus norvegicus) (UniProt P70579); test: mGluR8 Gi/Go-coupled signaling modulation – cell-based, rat, thallium flux, HTS, primary screen (AID 488969); conditions: HEK293 rat mGluR8, GIRK (G protein-gated inwardly rectifying potassium channel) thallium flux, FluoZin2; at 10 µM; stronger effect = higher value; submaximal glutamate (EC20) added with thallium
Sequence (P70579 whole entry, looked up): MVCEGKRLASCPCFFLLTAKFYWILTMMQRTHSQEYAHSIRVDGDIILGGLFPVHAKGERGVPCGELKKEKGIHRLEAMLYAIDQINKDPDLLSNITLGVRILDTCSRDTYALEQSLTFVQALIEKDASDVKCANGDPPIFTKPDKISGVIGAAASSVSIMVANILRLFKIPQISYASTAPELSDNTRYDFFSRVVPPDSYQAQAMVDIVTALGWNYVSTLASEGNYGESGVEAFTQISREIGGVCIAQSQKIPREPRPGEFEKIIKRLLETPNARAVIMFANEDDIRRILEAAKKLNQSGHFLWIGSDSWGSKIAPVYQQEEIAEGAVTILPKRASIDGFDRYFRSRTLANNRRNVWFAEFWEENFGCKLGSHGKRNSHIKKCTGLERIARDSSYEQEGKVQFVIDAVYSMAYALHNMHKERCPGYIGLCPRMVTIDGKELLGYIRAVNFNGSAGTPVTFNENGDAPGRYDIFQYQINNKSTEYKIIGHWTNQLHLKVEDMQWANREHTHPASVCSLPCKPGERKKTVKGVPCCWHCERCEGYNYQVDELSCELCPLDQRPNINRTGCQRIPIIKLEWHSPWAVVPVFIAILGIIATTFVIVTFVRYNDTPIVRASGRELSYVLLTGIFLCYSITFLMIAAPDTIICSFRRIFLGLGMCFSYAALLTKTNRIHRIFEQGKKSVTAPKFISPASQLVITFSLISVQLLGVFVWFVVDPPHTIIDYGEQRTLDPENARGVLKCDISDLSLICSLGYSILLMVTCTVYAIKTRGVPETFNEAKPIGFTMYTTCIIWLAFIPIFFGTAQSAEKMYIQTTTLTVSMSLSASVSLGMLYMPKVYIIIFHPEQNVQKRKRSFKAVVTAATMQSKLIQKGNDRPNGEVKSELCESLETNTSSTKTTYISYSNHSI

| SMILES | z-score |
| --- | --- |
| S=C(Nc1ccc(Cl)cc1)N1CCOCC1 | 0.122 |
| COc1ccc(OC)c(NC(=O)CSc2nnc(Cn3nnc4ccccc43)n2C)c1 | -0.116 |
| CC(c1ccco1)N(C(=O)c1ccccc1NS(=O)(=O)c1ccc(Cl)c([N+](=O)[O-])c1)c1ccccn1 (configuration not stated) | 0.843 |
| CN(C)S(=O)(=O)c1cccc(NC(=O)Cn2cnc3ccccc3c2=O)c1 | 0.0344 |
| COc1cc2[nH]c(=O)n(CCCCCC(=O)N3CCN(c4ccccc4)CC3)c(=O)c2cc1OC | -0.317 |
| COc1ccc(C(=O)C(CCCCC(CN(C)C)C(=O)c2ccc(OC)cc2)CN(C)C)cc1 (configuration not stated) | -0.494 |
| CC(C)OC(=O)c1c(N)n(CCCN2CCOCC2)c2nc3ccccc3nc12 | -0.444 |
| O=C(Nc1ccc2[nH]c(=S)sc2c1)c1ccccc1 | 11.9 (active) |
| COc1cc(/C=N/NC(=O)CC23CC4CC(CC(C4)C2)C3)cc(Br)c1OCC(=O)N(C)C | -0.225 |
| CCOC(=O)c1c(CN2CCN(CCO)CC2)n(C)c2cc(Br)c(OC)cc12 | 0.864 |
| O=C(NCCSCc1ccco1)Nc1ccc(Cl)cc1 | 0.159 |
| CCCN1CCC(NC(=O)Nc2ccc(F)cc2F)CC1 | 2.81 |
| Nc1ccc(Cl)c(-c2nc3ncccc3o2)c1 | 0.714 |
| CCCS(=O)(=O)N1CCC(C(=O)NCc2ccco2)CC1 | 0.18 |
| CCCC(=O)NC(=S)Nc1ccc(Cl)cn1 | 0.131 |
| CCOn1c(=O)c(-c2cccs2)[n+]([O-])c2ccccc21 | -2.21 |
| CC(=O)N1c2c(ccc3ccccc23)C(C)CC12CCCCC2 (configuration not stated) | -0.635 |
| Cc1ccc(NS(=O)(=O)c2ccc3c(c2)C(=O)c2ccccc2C3=O)c(C)c1 | -0.0521 |
| Cc1cccc(C)c1NC(=O)C(c1cccc([N+](=O)[O-])c1)N(C)C(=O)c1ccccn1 (configuration not stated) | -0.125 |

| SMILES | z-score |
| --- | --- |
| CCn1c(=NC(=O)c2ccc(N3C(=O)CCC3=O)cc2)sc2c(OC)ccc(OC)c21 | -0.536 |
| Cc1ccc(CNC(=O)/C=C/c2c(Cl)cccc2Cl)cc1 | -0.641 |
| O=C1OCCC1Sc1nc2cc(Cl)ccc2n1Cc1ccccc1 (configuration not stated) | 6.69 (active) |
| CCN(CC)C(=O)Oc1ccc2cc(Br)ccc2c1 | 0.935 |
| CC(=O)C1=C(c2ccccc2)NC(=O)NC1c1ccccc1OCC#N (configuration not stated) | 1.96 |
| COc1nc(-c2ccccc2)cc(-c2ccccc2)n1 | 2.45 |
| CCOC(=O)CN(C(=O)CSc1nnc(CNc2ccc(F)cc2)n1CC)c1ccc(F)cc1 | -0.599 |
| Cn1nnnc1SCc1nnc(-c2ccccc2Br)o1 | 0.436 |
| O=C1CCCc2c1cc(C(=O)NC1CCSC1=O)c(=O)n2-c1ccccc1 (configuration not stated) | -0.276 |
| O=C(NC(=S)NCC1CCCO1)c1ccc(Cl)cc1Cl (configuration not stated) | -0.218 |
| CCCC(=O)NC1C2CC3CC(C2)CC1C3 (configuration not stated) | 0.313 |
| Nn1c(SCC(=O)N2CCN(S(=O)(=O)c3ccc(Cl)cc3)CC2)nnc1-c1cccs1 | -0.22 |
| CCNC(=O)CN(c1ccc(OC)c(OC)c1)S(=O)(=O)c1ccccc1 | -0.11 |
| COC(=O)n1c(=S)oc2cc(Cl)ccc21 | 2.15 |
| CCC(=O)Nc1ccc2c(c1)ncn2-c1ccccc1 | 0.261 |
| CC(=O)N(C)c1nnc(-c2ccccn2)s1 | -0.0164 |
| CCOc1cccc(C(=O)Nc2cccc(-c3nnc(-c4ccc(C)cc4)o3)c2)c1 | 0.689 |
| O=C1CC(c2cccc(Br)c2)c2cc3c(cc2N1)CCC3 (configuration not stated) | -0.00205 |
| C/C(=N\NC(=S)NCc1ccccc1)c1ccc2ccccc2c1 | 2.12 |

| SMILES | z-score |
| --- | --- |
| CCOC(=O)N1CCN(C(=O)c2ccc3c(=O)n(CCC4=CCCCC4)c(=S)[nH]c3c2)CC1 | 0.221 |
| CC(=O)c1ccc(N2Cc3ccccc3/C2=N\C(=O)Nc2ccccc2)cc1 | -0.211 |
| O=C(O)c1ccc(F)c(S(=O)(=O)Nc2ccccc2Cl)c1 | -0.11 |
| CCCC(=O)Nc1nc2ccc3nc(C)sc3c2s1 | -0.507 |
| Cc1nc2cc(C(=O)OCC(=O)Nc3ccc(C#N)cc3)ccc2n1-c1ccccc1 | -0.0383 |
| CCCCCCCC1CC(CSC(=N)N)OC1=O (configuration not stated) | 5.96 (active) |
| COc1ccc(-c2nnc(NC(=O)C3=COCCO3)o2)cc1 | 0.731 |
| CCOC(=O)c1ccccc1N1C(=O)CSC1=S | -0.0781 |
| C=CCCC(=O)Nc1nc(C)c(-c2csc(Nc3ccc(Cl)cc3Cl)n2)s1 | -0.203 |
| FC(F)(F)COc1nc(N2CCCCC2)nc(N2CCNCC2)n1 | 2.6 |
| Cc1ccc2c(c1)c1c(n2CC(O)CN2C(=O)CNC2=O)C(=O)CCC1 (configuration not stated) | 0.0317 |
| Cc1cc(N2CCOCC2)nc2ccc(NC(=O)CCC(=O)N3CCCC(C)C3)cc12 (configuration not stated) | 2.7 |
| Cc1ccc(-n2[nH]c(C)c(/C=N/n3c(C)nc4ccccc4c3=O)c2=O)cc1 | 0.177 |
| COc1ccc(C2CC(c3ccccc3)Nc3nc(N)nn32)cc1 (configuration not stated) | -0.316 |
| CC(/C=N/NC(=O)c1ccncc1)=C\c1ccccc1 | 0.474 |
| O=C(Nc1nnc(N2CCCCCC2)s1)c1cc(-c2ccc(Br)cc2)on1 | -0.0797 |
| Cc1ccc2c(c1)N(CC(=O)NCc1ccco1)C(=O)CO2 | -0.265 |
| Cc1cc(C)cc(OCC(=O)Nc2ccc3c(c2)C(=O)c2ccccc2C3=O)c1 | -0.124 |
| Cc1c(NC(=O)CSc2ccccn2)c(=O)n(-c2ccccc2)n1C | -0.147 |
